Screening data from PubChem.
The list is not random: actives were taken first. Their share in the collection is about 19%.
AMA1 RON2 block: qHTS for Inhibitors of AMA1-RON; Towards Development of Antimalarial Drug Lead: Primary Screen. Plasmodium falciparum AMA1 (3D7) - RON2 peptide interaction. AlphaScreen AMA1-biotinylated RON2 peptide binding. Potency, µM (titrated, usually from 58.2 µM), hits mostly inhibitors. 0.2% of 360,000 active; note: nearly all actives have a fitted effect of over 45% in size
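AMA1 (3D7) with his tag at 25 nM final met compounds first, then biotinylated RON2 peptide at 25 nM; detection used donor plus acceptor beads, 10 µg/mL apiece, read by AlphaScreen after 30 min at room temperature.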
Pf growth 96h: Primary qHTS for delayed death inhibitors of the malarial parasite plastid, 96 hour incubation; 6.9% of 320,000 active; AID 504834, 2011; Potency, µM (titrated, usually from 28.7 µM), hits mostly inhibitors; P. falciparum luciferase reporter growth, 96 h
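Two parasite generations (96 h, 37 C, 5% CO2) of compound exposure in infected erythrocytes (0.05% parasitemia, 2% hematocrit). Luciferase-reporter P. falciparum; decreased luminescence indicates inhibited growth, aimed at apicoplast-acting delayed death.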
CHX counter: Cycloheximide Counterscreen for Small Molecule Inhibitors of Shiga Toxin; cell reporter, cycloheximide protein synthesis inhibition counterscreen; max response, %; 12% of 300,000 active; in the data active = max response mostly above about 13%, no sharp cut-off; inactive = mostly below about 14%; note: read at 38.3 µM for the half of the compounds with a filed dose
SARS PLP yeast: qHTS of Yeast-based Assay for SARS-CoV PLP. AID 485353, 2010. 0.19% of 330,000 active. S. cerevisiae expressing SARS-CoV PLpro, growth rescue. Potency, µM (doses to about 32.9 µM), usual class: activators; calls by dose curve; note: nearly all actives have a fitted effect of over 55% in size
Shiga inhibitor: A qHTS for Small Molecule Inhibitors of Shiga Toxin; Vero cells, Shiga toxin protein synthesis inhibition reporter; inhibition, % at 38.7 µM; 9.2% of 290,000 active; in the data active = inhibition mostly above about 28%, no sharp cut-off; inactive = mostly below about 43%
Pf growth 48h: Primary qHTS for delayed death inhibitors of the malarial parasite plastid, 48 hour incubation. P. falciparum luciferase growth in erythrocytes, 48 h. Potency, µM (top dose mostly 28.7 µM), most hits filed as inhibitors. 5.9% of 310,000 active. AID 504832, 2011
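Firefly luciferase activity from engineered P. falciparum reports growth; inhibitors lower the luminescent signal. Cultures contained 2% hematocrit erythrocytes at 0.1% final parasitemia.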
Each line names hits and unclear results; the compound was inactive in the other large screens. Unless noted, calls come from the whole dose curve; as a rule, active = well fitted curve in the direction sought with a large enough effect; inconclusive = small, poorly fitted or top-dose-only effect, or another doubt; inactive = no such curve, though single readings can be large; an effect the other way counts as inactive or inconclusive.

COCCNC(=O)C1(C)CCCN(CCOc2ccc(Cl)cc2)C1 (stereo not drawn)	none (no result: Pf growth 96h, CHX counter, SARS PLP yeast, Shiga inhibitor, Pf growth 48h)
CC1Cc2cc(-c3csc(N)n3)ccc2O1 (stereo not drawn)	CHX counter 26, Shiga inhibitor 36
CCOC(=O)c1sc(NC(=O)c2ccc3ncsc3c2)nc1C	CHX counter 25.1, Shiga inhibitor 72.5
O=S(=O)(/C=C/c1ccccc1)N1CCN(c2ccccc2)CC1	none
Nc1nsc2ccccc12	CHX counter 24, Pf growth 48h inconclusive
O=C(CN1CCCCC1)NNC(=O)c1cccc(Br)c1	none
Cc1[nH]c2ccccc2c1C(=O)COC(=O)C1CCC1	CHX counter 23.1
CCCOc1ccc(/C=N/NC(=O)C(=O)Nc2ccccn2)cc1	Pf growth 96h inconclusive
NC(=O)NC(CC(=O)N1CCc2ccccc2C1)c1ccc(Cl)cc1 (stereo not drawn)	none (no result: SARS PLP yeast)
CCCCCc1ccc(CC(=O)Nn2c(C)nc3ccccc3c2=O)cc1	none (no result: Pf growth 48h)
COC(=O)COc1cccc(NC(=O)c2cccc(C)c2)c1	Pf growth 96h 10µM, CHX counter 17
N#CCN(CC#N)C(=O)C1c2ccccc2Oc2ccccc21	Pf growth 96h 2.94µM
O=C(OCC(=O)c1c[nH]c2ccccc12)c1ccc(Br)o1	CHX counter 26.1, Shiga inhibitor 110.7 (no result: Pf growth 96h)
Cc1ccc(C(=O)/C=C\Nc2ccc(C)c(C)c2)cc1	CHX counter 99.7, Shiga inhibitor 108.6
OC(c1ccccc1)(c1nc(-c2ccc3c(c2)OCO3)cs1)C(F)(F)F (stereo not drawn)	none (no result: Pf growth 96h, CHX counter, SARS PLP yeast, Shiga inhibitor, Pf growth 48h)
COc1ccc(C=CC(C)=NNC(=O)c2ccncc2)cc1	none (no result: Pf growth 96h, CHX counter, SARS PLP yeast, Shiga inhibitor, Pf growth 48h)
CC1Cc2nc(SCC(=O)Nc3ccc(F)cc3F)n(C)c(=O)c2S1 (stereo not drawn)	Pf growth 96h inconclusive, Pf growth 48h 6.6µM
CNc1ncnc2c1ncn2[C@H]1CN(Cc2cccs2)C[C@@H](CO)O1	none (no result: Pf growth 96h, CHX counter, SARS PLP yeast, Shiga inhibitor, Pf growth 48h)
Cc1ccc(C(=O)O/N=C(\N)c2nonc2N)cc1	Pf growth 96h inconclusive, CHX counter 47, Shiga inhibitor 51
OC(CNC1CCCc2ccccc21)COc1c(Cl)cccc1Cl (stereo not drawn)	Pf growth 96h 3.3µM, Pf growth 48h 1.9µM
COc1ccccc1N1CCN(S(=O)(=O)CCNC(=O)C23CC4CC(CC(C4)C2)C3)CC1	Pf growth 48h inconclusive
CCCc1cc(=O)oc2cc(C)cc(OC(C)C(=O)NCC(O)c3ccccc3)c12 (stereo not drawn)	Pf growth 96h inconclusive, Pf growth 48h 0.465µM
Cc1nn(C)c2ncc(C(=O)c3cc(F)ccc3O)cc12	Pf growth 96h 10µM (no result: Pf growth 48h)
CC(C)OCCCNC(=O)NC(=O)c1ccc(Cl)cc1	Pf growth 96h inconclusive
Cc1cccc(Nc2nc(N)nc(-c3oc4ccccc4c3C)n2)c1	CHX counter 53, Shiga inhibitor 89, Pf growth 48h inconclusive
Fc1ccccc1OCCSc1nnnn1-c1ccccc1	CHX counter 47.3, Shiga inhibitor 83.7
COc1ccccc1N1Cc2ccccc2C1	Pf growth 96h inconclusive, CHX counter 21.3, Pf growth 48h 13.1µM
CC1(C(=O)NS(=O)(=O)c2ccc(Cl)cc2)CCN1C(=O)C1(c2ccc(Cl)cc2)CCC1 (stereo not drawn)	none (no result: Pf growth 96h, CHX counter, SARS PLP yeast, Shiga inhibitor, Pf growth 48h)
NC(=O)[C@H]1CC2(CC(c3cccc(NC(=O)CC(c4ccccc4)c4ccccc4)c3)=NO2)CN1C(=O)c1ccccc1C(=O)c1ccccc1 (stereo partly drawn)	Pf growth 96h 8.28µM, Pf growth 48h 9.28µM
COc1ccc(Cl)cc1N1C(=NC(=O)C2CCCO2)SC2CS(=O)(=O)CC21 (stereo not drawn)	none
O=C(c1cccc(S(=O)(=O)N2CCN(c3ccc(F)cc3)CC2)c1)N1CCCCCCC1	Pf growth 96h inconclusive, Pf growth 48h inconclusive (no result: CHX counter, Shiga inhibitor)
O=C(c1cc(S(=O)(=O)N2CCCCC2)ccc1F)N1CCCCC1	Pf growth 96h inconclusive, Pf growth 48h 2.3µM
Cc1ccc(-c2cc(C(=O)Nc3ccc(S(=O)(=O)Nc4ncccn4)cc3)[nH]n2)c(O)c1C	Pf growth 96h 9.28µM, Pf growth 48h inconclusive
Clc1ccccc1C=NNc1ccccn1	none (no result: Pf growth 96h, CHX counter, SARS PLP yeast, Shiga inhibitor, Pf growth 48h)
CCN(CC(=O)Nc1c(F)cccc1F)C(=O)c1ccc(C)c(S(=O)(=O)N2CCCCC2)c1	Pf growth 96h inconclusive (no result: CHX counter, Shiga inhibitor)
O=C(O)c1ccc(N/N=C/c2ccc(-c3ccccc3Cl)o2)cc1	CHX counter 50.4, Shiga inhibitor 99.7
CCOC(=O)Cc1csc(/N=C/c2c(O)n(-c3ccccc3C(F)(F)F)c(=O)c3ccccc23)n1	Pf growth 48h inconclusive
COc1cccc(Nc2nc(N)nc(-c3oc4ccccc4c3C)n2)c1	CHX counter 42, Shiga inhibitor 79, Pf growth 48h inconclusive
CN1CCN(c2ccc(NC(=O)Oc3ccccc3)cc2)CC1	Pf growth 96h inconclusive (no result: Pf growth 48h)
COc1ccc(C(=O)c2sc(Nc3ccccc3)nc2N)cc1	Pf growth 96h inconclusive, CHX counter 41, Pf growth 48h inconclusive
Cc1c(/C=N/NC(=O)CNc2ccccc2)c2ccccn2c1C(=O)c1ccncc1	Pf growth 96h inconclusive, Pf growth 48h inconclusive
Nc1nc(Nc2ccccc2)sc1C(=O)c1ccccc1	CHX counter 36, Shiga inhibitor 90
CCOC(=O)c1c(C)n(CC)c2c1cc(O)c1ccccc12	none
N#CCCCCN1CCCC1	none
COc1ccc(C(=O)c2c3ccccc3[n+]([O-])n2CCC(N)=O)cc1	Pf growth 48h inconclusive (no result: CHX counter, Shiga inhibitor)
O=C1COc2ccc(C(=O)NC3CC3)cc2N1	none
Cc1cccc(C(=O)NC(Oc2ccccc2)C(Cl)(Cl)Cl)c1 (stereo not drawn)	Pf growth 96h 7.4µM, Pf growth 48h inconclusive
Cc1cccc(C)c1OCc1cc(C(=O)N2CCN(C3CCCC3)CC2)no1	CHX counter 34.7, Shiga inhibitor 64.3
Cc1nnc(SCc2nnc(-c3ccccc3Br)o2)n1-c1ccccc1	Pf growth 96h inconclusive, Pf growth 48h 10µM
CC(C)c1cccc(C(C)C)c1OCCn1ccnc1	Pf growth 48h 13µM
Cc1cccc(OCCCn2ccnc2)c1	Pf growth 48h 9.3µM
O=C(C1CCCCC1)N1CCC2CC1c1cc(-c3ccc4c(c3)OCO4)ccc12 (stereo not drawn)	none (no result: Pf growth 96h, CHX counter, SARS PLP yeast, Shiga inhibitor, Pf growth 48h)
Cc1ccc(/C=N/Nc2ccccn2)s1	CHX counter 40, Shiga inhibitor 102
Cc1ccnn1CC(=O)N/N=C/c1ccc([N+](=O)[O-])s1	Pf growth 96h 7.38µM, Pf growth 48h inconclusive
COc1ccc2c(c1)Sc1ccccc1N2	AMA1 RON2 block 16µM, Pf growth 96h inconclusive, CHX counter 31
